This is an account of results in PubChem BioAssay (NCI).

Some test systems named below: HCT-15 colon; HT29 colon; SNB-75 CNS; SNB-19 CNS; U251 CNS; PC-3 prostate; SK-MEL-5 melanoma; UACC-62 melanoma; LOX IMVI melanoma; SK-MEL-28 melanoma.
Assay in all cases: NCI-60 one-dose screen, 48 h (100 = growth as untreated, 0 = no growth, -100 = all killed)
Common to all, as to conditions: 10 µM unless noted

About 83,000 compounds went through this panel and 20% of them were active in at least one assay; those are over-represented in the sample as a whole.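 Percent growth is the endpoint: 0 to 100 indicates growth inhibition (40 means 60% inhibition), 0 means no net growth, and negative values indicate cell death.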 A number with no mark means an inactive call. The source made the active and inactive calls. The calls were made as follows: active = growth percent below 10; inactive = the rest.

On to `O=c1c2ccccc2sc2c(NCCN3CCOCC3)nc3ccccc3c12`, for which the growth in the assay with HCT-15 colon is 27.1%; in the assay on HT29 colon, 8.68% (active); with SNB-75 CNS, 42.8%; in the assay on SNB-19 CNS, 79.3%; in the assay with U251 CNS, 42.3%; in the assay with PC-3 prostate, 43.2%. The growth with SK-MEL-5 melanoma is 54.8%; with UACC-62 melanoma, 33.3%; in the assay on LOX IMVI melanoma, 5.67% (active); in the assay with SK-MEL-28 melanoma, 69.4%.
In the case of `COc1cc(-c2nc3sc(C)cn3c2/C=C2\C(=O)Nc3ccccc32)c(Br)c(OC)c1OC`, the growth is 52.9% with HCT-15 colon; 9.62% (active) with HT29 colon; 18.2% with SNB-75 CNS; 40.4% in the assay on SNB-19 CNS; 52.1% in the assay with U251 CNS; 26.5% with PC-3 prostate. The growth in the assay on SK-MEL-5 melanoma was 10.4%; in the assay with UACC-62 melanoma, 52.8%; with LOX IMVI melanoma, 41.3%; in the assay on SK-MEL-28 melanoma, 69.5%.
As to `COc1ccc(-c2ccc(NC(=O)Nc3ccc(Cl)c(C(F)(F)F)c3)c(C)n2)cc1`, the growth with HCT-15 colon was 37.8%; with HT29 colon, 46.4%; in the assay on SNB-75 CNS, 73.4%; in the assay with SNB-19 CNS, 57.3%; in the assay on U251 CNS it was 33.6%; in the assay with PC-3 prostate it was 14.7%. Besides, the growth was 55.7% in the assay with SK-MEL-5 melanoma, 65.6% in the assay on UACC-62 melanoma, 64.5% in the assay on LOX IMVI melanoma and 71.4% with SK-MEL-28 melanoma.
Take `COc1ccc2c(c1)/C(=C/c1c(-c3cc(OC)c(OC)c(OC)c3Br)nc3sccn13)C(=O)N2`: the growth is 109% with HCT-15 colon; 103% in the assay with HT29 colon; 109% in the assay with SNB-75 CNS; 106% in the assay with SNB-19 CNS; 93.4% in the assay with U251 CNS; 82.6% in the assay with PC-3 prostate. For the same compound, the growth in the assay on SK-MEL-5 melanoma is 83.1%; in the assay on UACC-62 melanoma, 69.2%; with LOX IMVI melanoma, 64.7%; in the assay with SK-MEL-28 melanoma, 123%.
For the compound `COc1cc([C@@H]2c3cc4c(cc3C(OC3O[C@@H]5COC(C)O[C@H]5[C@H](O)[C@H]3O)C3COC(=O)[C@@H]32)OCO4)cc(OC)c1O` (stereo not given in full), the growth in the assay on HCT-15 colon was 73.1%; with HT29 colon, 64.5%; in the assay on SNB-75 CNS it was 31.2%; in the assay with SNB-19 CNS, 27.4%; with U251 CNS, 13.5%; in the assay with PC-3 prostate, 63.3%. In addition, the growth was 17.4% in the assay on SK-MEL-5 melanoma, 33.7% in the assay on UACC-62 melanoma, 12% in the assay with LOX IMVI melanoma and 61.4% in the assay on SK-MEL-28 melanoma.
As for `COc1cc(-c2nc(SCC(=O)Nc3ccc(C(C)=O)cc3)[nH]c(=O)c2C#N)cc(OC)c1OC`, the growth with HCT-15 colon was 40.2%; in the assay on HT29 colon, 6.82% (active); in the assay with SNB-75 CNS, 38.3%; in the assay with SNB-19 CNS, 58.2%; in the assay on U251 CNS, 16%; in the assay with PC-3 prostate it was 18%. Besides, the growth in the assay on SK-MEL-5 melanoma was 15.2%; in the assay on UACC-62 melanoma, 36%; in the assay on LOX IMVI melanoma, 18.5%; with SK-MEL-28 melanoma it was 57.8%.
`C=C1C(=O)O[C@H]2[C@H]1CC/C(C(=O)Nc1ccc(OC)c(C(N)=O)c1O)=C\CC[C@@]1(C)O[C@@H]21`: the growth in the assay with HCT-15 colon is 45.8%; in the assay with HT29 colon it was 36%; in the assay with SNB-75 CNS, 88.5%; in the assay on SNB-19 CNS, 90.4%; with U251 CNS, 82.2%; with PC-3 prostate it was 95.3%. In addition, the growth in the assay with SK-MEL-5 melanoma was 86.7%; in the assay with UACC-62 melanoma, 67.5%; in the assay with LOX IMVI melanoma it was 77.1%; in the assay on SK-MEL-28 melanoma it was 52.9%.
As to `COc1ccc(C(=O)Cn2cnc3c(Nc4cc(C(=O)Nc5ccc(N6CCN(CCO)CC6)cc5)ccc4C)ncnc32)cc1`, the growth in the assay on HCT-15 colon is 102%; in the assay with HT29 colon, 101%; with SNB-75 CNS, 79.4%; in the assay with SNB-19 CNS, 108%; with U251 CNS it was 105%; in the assay on PC-3 prostate, 105%. The growth with SK-MEL-5 melanoma is 102%; in the assay with UACC-62 melanoma it was 104%; in the assay with LOX IMVI melanoma, 94.2%; in the assay with SK-MEL-28 melanoma, 105%.
In the case of `COc1cccc(C2CC(c3cc(OC)c(OC)c(OC)c3)=NN2)c1` (stereo not given), the growth was 67.3% in the assay on HCT-15 colon; 37.1% with HT29 colon; 74.4% in the assay on SNB-75 CNS; 77.2% with SNB-19 CNS; 85.6% with U251 CNS; 69.1% in the assay with PC-3 prostate. The growth in the assay on SK-MEL-5 melanoma is 83.7%; in the assay with UACC-62 melanoma it was 82.4%; in the assay on LOX IMVI melanoma, 61%; with SK-MEL-28 melanoma, 101%.
Regarding `O=C(Nc1ccc(Cl)c(Cl)c1)Nc1ccc(Cl)c([N+](=O)[O-])c1`, the growth was 5.16% (active) in the assay with HCT-15 colon; 2.02% (active) in the assay with HT29 colon; 16.2% in the assay on SNB-75 CNS; 15.1% in the assay on SNB-19 CNS; 6.28% (active) with U251 CNS; -0.546% (active) in the assay with PC-3 prostate. Also, the growth in the assay on SK-MEL-5 melanoma was -90.2% (active); in the assay on UACC-62 melanoma it was 9.51% (active); with LOX IMVI melanoma, -19% (active); in the assay with SK-MEL-28 melanoma, 12.8%.
`O=C(Cn1c2ccccc2c2ccncc21)N/N=C/c1cc(O)c(O)c(O)c1`: the growth in the assay with HCT-15 colon was 105%; with HT29 colon, 103%; in the assay on SNB-75 CNS, 115%; with SNB-19 CNS it was 93.9%; in the assay on U251 CNS, 101%; with PC-3 prostate, 102%. Further, the growth in the assay with SK-MEL-5 melanoma was 101%; with UACC-62 melanoma, 103%; in the assay on LOX IMVI melanoma it was 96.9%; in the assay with SK-MEL-28 melanoma it was 108%.
As for `NC(=O)C1=C[C@H]2[C@H]3C=C[C@@]2(O)C(=O)O[C@@H]3O1`, the growth in the assay with HCT-15 colon was 44.8%; in the assay with HT29 colon, 47%; in the assay with SNB-75 CNS it was 76.7%; in the assay on SNB-19 CNS it was 82%; in the assay on U251 CNS, 63.1%; with PC-3 prostate it was 59.1%. For the same compound, the growth with SK-MEL-5 melanoma was 60.7%; in the assay on UACC-62 melanoma, 35.5%; with LOX IMVI melanoma it was 22.9%; in the assay with SK-MEL-28 melanoma, 25.2%.
As to `O=C(Nc1ccc(-n2ccc3c(NC(=O)c4ccccc4)ncnc32)cc1)Nc1ccc(Cl)c(C(F)(F)F)c1`, the growth is -53.2% (active) in the assay with HCT-15 colon; -85.8% (active) in the assay on HT29 colon; 53.5% with SNB-75 CNS; 9.33% (active) in the assay with SNB-19 CNS; -79.6% (active) in the assay with U251 CNS; -38.8% (active) in the assay with PC-3 prostate. In addition, the growth with SK-MEL-5 melanoma is 8.12% (active); in the assay on UACC-62 melanoma it was 29.7%; with LOX IMVI melanoma, 2.99% (active); in the assay with SK-MEL-28 melanoma, 34.6%.
